Shown are actives, neighbours in structure and some others; about 4.1% of the full set was active somewhere.
PTK2B oligo ant: blocks oligomerization of human Pyk2 in cells; Q14289; Q293 cells, Pyk2 FERM NanoBiT luminescence; active compounds read low; z-score (the deposit names both 25 µM and 10 µM); hit rate 0.83% among 99,000;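 active means Z-score of -3 or lower, scaled per plate to the spread of control and sample wells; inactive means z-score above -3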;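 further: negative z-score means lost luminescence so less FERM oligomerization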
Target sequence (Q14289 whole entry, looked up): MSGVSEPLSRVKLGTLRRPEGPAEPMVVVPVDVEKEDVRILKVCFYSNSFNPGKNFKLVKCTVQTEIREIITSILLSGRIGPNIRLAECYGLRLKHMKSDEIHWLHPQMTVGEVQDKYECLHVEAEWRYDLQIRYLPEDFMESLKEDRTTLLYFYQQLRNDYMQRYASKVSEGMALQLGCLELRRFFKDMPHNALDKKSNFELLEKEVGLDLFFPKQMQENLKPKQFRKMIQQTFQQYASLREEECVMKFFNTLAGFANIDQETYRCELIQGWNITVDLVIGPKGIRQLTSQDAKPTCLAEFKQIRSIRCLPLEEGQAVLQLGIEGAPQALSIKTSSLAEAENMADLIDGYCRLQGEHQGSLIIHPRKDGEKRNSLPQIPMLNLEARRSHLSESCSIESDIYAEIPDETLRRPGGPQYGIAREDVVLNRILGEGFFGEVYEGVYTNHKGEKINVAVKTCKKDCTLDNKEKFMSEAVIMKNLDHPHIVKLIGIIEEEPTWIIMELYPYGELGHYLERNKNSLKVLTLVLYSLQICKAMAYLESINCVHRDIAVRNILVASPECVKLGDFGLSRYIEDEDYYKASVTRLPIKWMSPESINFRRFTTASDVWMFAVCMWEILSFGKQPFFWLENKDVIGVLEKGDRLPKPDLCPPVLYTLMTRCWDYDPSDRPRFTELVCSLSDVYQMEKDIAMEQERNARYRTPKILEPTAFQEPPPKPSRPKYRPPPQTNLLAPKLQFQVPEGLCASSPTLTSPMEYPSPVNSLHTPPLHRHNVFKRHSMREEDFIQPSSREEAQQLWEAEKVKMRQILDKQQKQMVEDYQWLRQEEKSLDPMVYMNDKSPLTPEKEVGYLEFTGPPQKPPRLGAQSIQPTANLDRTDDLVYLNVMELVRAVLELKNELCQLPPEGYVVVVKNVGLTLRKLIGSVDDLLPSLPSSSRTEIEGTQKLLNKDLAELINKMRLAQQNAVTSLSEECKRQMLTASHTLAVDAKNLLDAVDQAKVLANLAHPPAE
Cav3 T inh: inhibitors of human Cav3.2 T-type calcium channel; O95180; Cav3.2-expressing cells, Fluo-4 calcium fluorescence FDSS; active compounds read low; B-score at 10 µM; hit rate 4% among 100,000; AID 449739;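 active means single-dose well whose peak fluorescence ratio is a statistical outlier from its plate by either plate-standardised score or position-corrected B-score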
Mac1 fbg enh: enhancers of human CD11b/CD18 binding to fibrinogen. P05107+P11215. K562 CD11b/CD18 adhesion to fibrinogen, ATPlite luminescence. hit rate 0.07% among 93,000. AID 1499. activation, % at 10 µM;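 active means 10 µM primary screen giving 50% or more activity, confirmed by 40% or more on retest at that dose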
MRP1 act: activates MRP-1; H69AR cells + doxorubicin, viability rescue, CellTiter-Glo; viability increase, % at 10 µM; hit rate 0.61% among 140,000; AID 799;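 active means viability gain under doxorubicin at or above a set limit, the compound median plus 3 SD, cut at about 4.7% in these data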;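 further: MRP-1 overexpressing cells given doxorubicin 25 µM after compound pretreatment; 18-22 h compound pretreatment then 72 h with doxorubicin before readout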
MRP resist rev: MRP-mediated drug resistance reversal; hit rate 0.04% among 85,000; AID 602; H69AR cells + 2 uM doxorubicin, CellTiter-Glo, 72 h; differential viability (reversal), % at 10 µM;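 active means viability drop by adding the cancer drug above about 55%, with treated viability meeting a 40% cutoff, limit read from the data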;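 further: larger differential means the compound sensitizes cells more to doxorubicin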
CD11b adhes inh: inhibitors of human CD11b/CD18 binding to fibrinogen; P05107+P11215; K562 CD11b/CD18 adhesion to fibrinogen, ATPlite luminescence; Mn2+ added to activate the integrin; inhibition, % at 10 µM; hit rate 0.54% among 93,000; AID 1497;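 active means primary inhibition of 50% or more at 10 µM, then 40% or more on retest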
Hits are given with their value; 0 = inactive; - = no result given.

SMILES	PTK2B oligo ant	Cav3 T inh	Mac1 fbg enh	MRP1 act	MRP resist rev	CD11b adhes inh
COCCn1nnnc1C(c1cccs1)N1CCN(c2nc3ccccc3s2)CC1 (stereo unspecified)	-3.39	0	0	0	0	0
O=C(O)CNCC1COc2ccccc2O1 (stereo unspecified)	0	0	0	0	0	0
Cc1ccccc1OCCCCn1cnc2ccccc21	0	0	0	0	0	95
S=C(NCc1ccccc1)NCC1COc2ccccc2O1 (stereo unspecified)	0	-4.53	0	0	-	0
COC(=O)c1c(NC(=O)COC(=O)c2ccc(Cl)cc2[N+](=O)[O-])sc2c1CCCCC2	-	-	0	0	-	0
C=C(C)Cn1c(-c2ccccc2)nc2ccccc21	0	-4.07	0	0	0	0
c1ccc(CSc2nnc(-c3c[nH]c4ccccc34)o2)cc1	0	0	0	0	0	0
CCN1CCN(Cc2coc3ccc(C)cc3c2=O)CC1	0	0	0	0	0	0
O=C(N/N=C/c1ccc2cccc(OCc3ccccc3)c2n1)c1ccc(Cl)cc1	-3.1	0	0	0	-	0
O=S(=O)(c1ccc(N2CCCC2)nc1)N1CCOCC1	0	0	0	0	0	0
COc1ccccc1NC(=O)CSc1nnnn1Cc1ccccc1	0	0	0	0	0	0
Cc1ccc(C(=O)Nc2ccc(S(=O)(=O)N3CCN(C)CC3)cc2)cc1	0	0	-	0	0	-
CC(O)c1cc2c(cc1NC(=O)c1cnn3c1NC(c1ccco1)CC3C(F)(F)F)OCO2 (stereo unspecified)	0	-	0	0	0	0
Cc1ccc(OCc2nnc(SCC(=O)N3c4ccccc4Sc4ccc(Cl)cc43)o2)cc1	-	-	-	10.8	-	-
CC(=O)Nc1nc(=S)ss1	0	0	0	0	0	0
CC(=O)NC(c1cccc([N+](=O)[O-])c1)c1c(OC(C)=O)ccc2ccccc12 (stereo unspecified)	0	0	-	0	0	-
O=C(NCc1ccco1)C(c1cccs1)N(C(=O)C1COc2ccccc2O1)c1cccc(O)c1 (stereo unspecified)	0	-8.6	0	0	0	0
COc1cc(S(=O)(=O)N2CCN(c3ccccc3F)CC2)ccc1Cl	-3.05	0	0	0	0	0
Cn1nnnc1SCc1cccc(CSc2nnnn2C)n1	0	0	0	0	0	0
CCCCN1CC[C@H]2C=CC[C@@H](C(=O)Nc3ccc(OC)cc3)[C@H]2C1=O	-	0	-	-	-	-
COc1cccc(C(=O)NC(=S)N2CCN(c3ccc(C(F)(F)F)cc3[N+](=O)[O-])CC2)c1	-	-	-	0	-	-
COc1ccc(NC(=S)NC(NC(=O)c2ccc(Cl)cc2Cl)C(Cl)(Cl)Cl)c([N+](=O)[O-])c1 (stereo unspecified)	0	-5.08	0	0	0	82.6
Cc1ccc(S(=O)(=O)/N=C2/C=C(Sc3ncn[nH]3)C(=O)c3ccccc32)cc1	-3.2	-	-	0	-	-
COc1ccc(OCc2nnc(SCC(=O)N3c4ccccc4Sc4ccc(Cl)cc43)o2)cc1	0	-4.45	-	14.6	-	-
O=C(NCc1ccco1)c1ccccc1NS(=O)(=O)c1cccs1	0	0	0	0	0	0
SMILES	PTK2B oligo ant	Cav3 T inh	Mac1 fbg enh	MRP1 act	MRP resist rev	CD11b adhes inh
Cc1cc(C)n(CC(O)CN2c3ccccc3Sc3ccccc32)n1 (stereo unspecified)	0	-6.3	0	0	0	0
CCc1ccc(N(CC)C(=O)c2ccc3c(Cl)c4c(nc3c2)CCC4)cc1	-	-3.24	-	0	-	-
O=C(/C=C/c1ccccc1)NC(NC(=S)Nc1ccc(Cl)cc1)C(Cl)(Cl)Cl (stereo unspecified)	0	-7.43	0	0	-	0
Cc1cc(NC(=O)CCC(=O)N(c2ccc(F)cc2)C2(C(=O)NC3CCCCC3)CCCC2)no1	0	-3.7	0	0	0	0
N#Cc1ccc(CSc2nnc(-c3cccs3)n2-c2ccccc2)cc1	0	-5.82	0	0	0	0
O=C(CSCc1ccc(Cl)cc1)NCc1ccc2c(c1)OCO2	0	-6.11	0	0	0	0
CC(C)(C)c1ccc(C(=O)Nc2ccc(Cl)cc2)cc1	-	-	-	0	-	-
CCOc1cc(CNCc2ccncc2)cc(Br)c1OCc1ccccc1F	0	0	0	0	-	89
Fc1cccc(-c2cc3nc4c(c(N5CCOCC5)n3n2)CCCC4)c1	-3.2	0	0	0	0	0
CSC1=NCCN1C(=O)c1ccc(Br)o1	-	0	0	0	0	51
Cc1occc1-c1nnc(SCC(=O)Nc2ccc(F)cc2)n1Cc1ccccc1	0	-6.2	0	0	0	0
COC(=O)c1ccccc1NC(=S)NC(NC(=O)c1ccccc1[N+](=O)[O-])C(Cl)(Cl)Cl (stereo unspecified)	0	-8.46	-	0	-	-
CCCOc1cc(C)c(S(=O)(=O)N2CCOCC2)cc1C	-	-	-	0	-	-
CCn1c(SCC(=O)c2ccc3c(c2)Cc2ccccc2-3)nnc1-c1ccc(N)cc1	0	0	92	0	-	0
COc1cccc(OCc2nnc(SCC(=O)N3c4ccccc4Sc4ccc(Cl)cc43)o2)c1	-	-	-	0	-	-
O=[N+]([O-])c1ccc(N2CCN(S(=O)(=O)c3ccccc3)CC2)cc1NCc1cccnc1	-3.66	0	0	0	-	0
COc1ccc(C2=Nn3c(nnc3-c3ccc(OC)cc3)SC2)cc1	0	-7.2	0	0	0	0
COc1ccc(Nc2nc(Nc3ccc(OC)cc3)nc(SC3=NCCS3)n2)cc1	0	-5.88	0	0	0	0
Clc1ccc(CSc2nnc3ccccn23)c(Cl)c1	-	-	0	0	-	0
CN1CCN(c2oc(COc3ccc(-c4ccccc4)cc3)nc2C#N)CC1	0	0	0	0	0	0
CCOC(=O)C1=C(c2ccccc2)N(C)C(=O)NC1c1ccc(O)c(OC)c1 (stereo unspecified)	0	0	0	0	0	0
COc1ccccc1NC(=O)c1nnn(Cc2ccccc2)c1NC(=O)C(F)(F)F	0	-7.7	0	0	0	0
Cc1nc(-c2ccc(Cl)cc2)sc1C1(C)CC(c2ccc(Cl)cc2)=NO1 (stereo unspecified)	-	0	-	-	-	-
CC(=O)Nc1ccc(S(=O)(=O)N(C)CC(=O)OCC(=O)Nc2ccc3c(c2)OCO3)cc1	-	-	-	0	-	-
CCCC(=O)Nc1nc2ccc(OC)cc2s1	-	0	0	0	0	0
SMILES	PTK2B oligo ant	Cav3 T inh	Mac1 fbg enh	MRP1 act	MRP resist rev	CD11b adhes inh
Cc1ccc(Sc2ncccc2COC(=O)Nc2c(C)cccc2C)cc1	0	-5.53	0	0	-	0
CC(=O)c1cccc(NC(=O)CCOc2ccccc2)c1	0	0	0	0	0	0
C=CCNc1nc(N2CCCC2)nc2ccccc12	0	-	0	0	0	0
CCOC(=O)c1[nH]c(C)c(C(=O)Nc2ccc3c(c2)CCC3)c1C	0	0	0	0	0	0
CCOC(=O)C1=C(N)N(c2ccccc2)C(=O)C1	0	0	0	0	0	0
CC12CCC(C(=O)N(CSC(=S)N/N=C\c3ccccc3Cl)C1=O)C2(C)C (stereo unspecified)	0	0	-	0	0	-
OCCN=C1CCCc2c1[nH]c1ccc(Br)cc21	0	0	-	5.2	-	-
O=C(Nc1ccn(-c2ccccc2)n1)c1ccc(S(=O)(=O)N2CCCCCC2)cc1	0	-1.88	0	0	0	0

Source: PubChem
